PubChem BioAssay (NCI)
About 79,000 compounds went through this panel and 15% of them were active in at least one assay; those are over-represented in the sample as a whole. A number with no mark means an inactive call. Activity calls are given as the source filed them. No stated cut-off is given here; in the data, active means growth inhibition above about 70%; inactive means the rest.

Assays:
[1] = NCI Yeast Anticancer Drug Screen. Data for the rad50 strain (AID 155);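 further: 0% = growth of vehicle-only cultures of the same strain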; conditions: S. cerevisiae rad50 strain growth inhibition, active compounds read high
Summary of the method: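 Growth of the mutant yeast was measured after compound exposure and referenced to vehicle-treated cultures.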

[2] = NCI Yeast Anticancer Drug Screen. Data for the mec2-1 strain (AID 157); conditions: S. cerevisiae mec2-1 strain, active compounds read high
Summary of the method: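 Yeast mec2-1 mutant treated with compound. Readout: growth inhibition vs vehicle controls.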

[3] = NCI Yeast Anticancer Drug Screen. Data for the sgs1 mgt1 strain (AID 161);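 further: 0% = growth of cultures given vehicle only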; conditions: S. cerevisiae sgs1 mgt1 strain, active compounds read high
Summary of the method: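 Test agents were incubated with a DNA-repair-mutant yeast strain. Growth was then read and compared against vehicle-treated controls.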

[4] = NCI Yeast Anticancer Drug Screen. Data for the cln2 rad14 strain (AID 165);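 further: 0% = growth equal to vehicle treated cultures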; conditions: S. cerevisiae cln2 rad14 strain, active compounds read high
Summary of the method: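 cln2 rad14 yeast strain; compound exposure; growth inhibition read vs vehicle controls.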

[5] = NCI Yeast Anticancer Drug Screen. Data for the bub3 strain (AID 167); conditions: S. cerevisiae bub3 mutant strain, active compounds read high
Summary of the method: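 Whole-cell yeast assay. The mutant strain was incubated with compounds, and growth inhibition was determined by comparison with vehicle-treated cells.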

[6] = NCI Yeast Anticancer Drug Screen. Data for the mlh1 rad18 strain (AID 175); conditions: S. cerevisiae mlh1 rad18 strain growth inhibition, active compounds read high
Summary of the method: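 Yeast w/ defined DNA-repair lesions; compound exposure; growth vs vehicle controls → % inhibition.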

[7] = at 5.0 µM (retest, dose inferred, filed as 0.5)
[8] = at 50.0 µM (retest, dose inferred, filed as 5.0)

SMILES | growth inhibition [1, 7] | growth inhibition [1, 8] | growth inhibition ([1]; at 50.0 µM) | growth inhibition [2, 7] | growth inhibition [2, 8] | growth inhibition ([2]; at 50.0 µM) | growth inhibition [3, 7] | growth inhibition [3, 8] | growth inhibition ([3]; at 50.0 µM) | growth inhibition [4, 7] | growth inhibition [4, 8] | growth inhibition ([4]; at 50.0 µM) | growth inhibition [5, 7] | growth inhibition [5, 8] | growth inhibition ([5]; at 50.0 µM) | growth inhibition [6, 7] | growth inhibition [6, 8] | growth inhibition ([6]; at 50.0 µM)
O=S(=O)(c1ccccc1)C1CN=NC1c1ccccc1 (configuration not stated) | 4% | 79% (active) | 84.2% (active) | -16% | 97% (active) | 97.7% (active) | -7% | 98% (active) | 73.6% (active) | -2% | 69% | 93.5% (active) | 6% | 98% (active) | 87.8% (active) | 30% | 97% (active) | 97% (active)
O=CNc1ccc(Oc2ccc(NC=O)cc2)cc1 | -1% | -18% | 3.6% | -18% | -19% | 6.75% | 1% | 1% | 1.45% | -1% | 7% | 61.3% | -2% | -15% | -6.45% | 17% | -5% | 30.6%
C/C(=N\Nc1n[nH]c(=S)n1N)c1c(O)cc(C)oc1=O | -28% | 13% | -23% | 3% | 12% | 12.1% | -1% | 4% | 18.9% | -2% | 9% | -21% | 2% | 3% | 14.1% | -2% | 2% | 16.5%
CC(C)(c1cc(Br)c(O)c(Br)c1)c1cc(Br)c(O)c(Br)c1 | 76% (active) | 97% (active) | 87.2% (active) | 82% (active) | 99% (active) | 90.7% (active) | 85% (active) | 98% (active) | 87.9% (active) | 81% (active) | 99% (active) | 89.5% (active) | 88% (active) | 98% (active) | 87.5% (active) | 93% (active) | 97% (active) | 87.5% (active)
CC/C(=C(/CC)c1ccc([O-])cc1)c1ccc([O-])cc1.CC/C(=C(\CC)c1ccc([O-])cc1)c1ccc([O-])cc1.O=C([CH-]C(=O)c1ccccc1)c1ccccc1.O=C([CH-]C(=O)c1ccccc1)c1ccccc1.O=C([CH-]C(=O)c1ccccc1)c1ccccc1.O=C([CH-]C(=O)c1ccccc1)c1ccccc1.[Ti+4].[Ti+4] | 84% (active) | 96% (active) | 77.3% (active) | 97% (active) | 97% (active) | 84% (active) | 97% (active) | 96% (active) | 84.4% (active) | 94% (active) | 96% (active) | 80% (active) | 98% (active) | 88% (active) | 60.9% | 94% (active) | 93% (active) | 80% (active)
Cn1cc(-c2c3c(cc4c2OCO4)OCO3)c2ccccc21 | 4% | 99% (active) | 99.2% (active) | -3% | 98% (active) | 99.2% (active) | 2% | 99% (active) | 99.3% (active) | -9% | 96% (active) | 98.8% (active) | -2% | 99% (active) | 99.2% (active) | -1% | 99% (active) | 99.3% (active)
COc1ccc(C2CC(c3sc(Nc4ccc(C)cc4)nc3C)=NN2)cc1 (configuration not stated) | -1% | 20% | 80.3% (active) | -33% | 60% | 62% | -2% | 16% | 71.4% (active) | -1% | 38% | 69.1% | -4% | 32% | 12.2% | -2% | 31% | 59.9%
CN(C)CCCNc1c2ccccc2nc2ccc([N+](=O)[O-])cc12 | 16% | 80% (active) | 68.3% | 13% | 70% (active) | 25.6% | 21% | 80% (active) | 20.7% | 19% | 54% | 52.5% | 11% | 59% | 39.5% | 31% | 84% (active) | 29.2%
Nc1nc(Cc2ccccc2)nc(Cc2ccccc2)c1-c1ccccc1 | 25% | 97% (active) | 96.4% (active) | -2% | 98% (active) | 96.5% (active) | 6% | 98% (active) | 96.8% (active) | 4% | 95% (active) | 94.1% (active) | 15% | 98% (active) | 96% (active) | 4% | 97% (active) | 95.6% (active)
OCC1CCCCCCCCCCC1 | -2% | 90% (active) | 98.2% (active) | 0% | 66% | 75.2% (active) | 1% | 22% | 94.3% (active) | 1% | 30% | 92.3% (active) | 10% | 58% | 94.7% (active) | -1% | 51% | 89.2% (active)
CCO/C=C1/N=C(c2cc(Cl)cc([N+](=O)[O-])c2)OC1=O | 4% | -7% | 11.7% | -2% | 12% | 1.3% | -15% | 2% | 13.7% | 18% | 22% | -60.5% | 6% | 5% | -8.75% | -15% | 6% | 9.15%
CCC[CH2][Sn]([CH2]CCC)([O]C(=O)c1cc(F)ccc1F)[O][Sn]([CH2]CCC)([CH2]CCC)[O]C(=O)c1cc(F)ccc1F | 83% (active) | 94% (active) | 65.3% | 87% (active) | 97% (active) | 69.3% | 85% (active) | 96% (active) | 63.2% | 74% (active) | 90% (active) | 57.5% | 93% (active) | 97% (active) | 81% (active) | 89% (active) | 96% (active) | 85.9% (active)
CCCCCCCCCCCCCCCCOC(=O)C[n+]1cccc(C(N)=O)c1 | 2% | 50% | 89.8% (active) | 8% | 85% (active) | 94.4% (active) | 27% | 92% (active) | 97.2% (active) | -5% | 22% | 36% | -1% | 79% (active) | 73% (active) | 42% | 82% (active) | 92.3% (active)
CNc1ccc(C(=O)NC(CCCCNC(=O)OCc2ccccc2)C(=O)OC)cc1 (configuration not stated) | -3% | -1% | 93.8% (active) | 1% | 10% | 95% (active) | -18% | -17% | 97.9% (active) | -5% | 2% | 58.1% | -4% | 0% | 95.6% (active) | 2% | -9% | 98.6% (active)
CCC(C1SC(=S)NC1=O)C1SC(=S)NC1=O (configuration not stated) | 3% | 13% | 99.3% (active) | -1% | 29% | 99.6% (active) | 10% | 41% | 99.4% (active) | -9% | -2% | 82.9% (active) | -4% | 6% | 99.5% (active) | -1% | 35% | 99% (active)
C=C1CC[C@H]2C(C)=CC[C@@H]3[C@H](OC(=O)[C@H]3CN3CCN(c4ccc(C)c([N+](=O)[O-])c4)CC3)[C@@H]12 | 29% | 65% | 69% | 30% | 40% | 66.2% | 52% | 76% (active) | 79.6% (active) | 48% | 60% | 63% | 52% | 71% (active) | 69.8% | 42% | 72% (active) | 47.8%
CCCCCCCCCCCC(=O)OC/C=C/COC(=O)c1ccccc1 | 2% | 23% | 36% | -3% | 31% | -5.05% | 1% | 69% | 38.5% | 0% | 20% | 69.3% | -5% | 46% | 44% | -7% | 46% | 5.35%
C(=Nc1ccccc1)c1cn(Cc2ccccc2)c2ccccc12 | 90% (active) | 95% (active) | 83.1% (active) | 99% (active) | 99% (active) | -10.2% | 99% (active) | 99% (active) | 64.7% | 100% (active) | 99% (active) | -12.6% | 99% (active) | 99% (active) | 11.6% | 99% (active) | 97% (active) | 36.9%
C[C@]12CC[C@H](O)CC1=CC[C@@H]1C2CC[C@]2(C)C(=O)N(N)C(=O)CC12 (some centres not stated) | 7% | 92% (active) | 83.7% (active) | -24% | 91% (active) | 88.3% (active) | 16% | 93% (active) | 87.8% (active) | 2% | 92% (active) | 88.4% (active) | 16% | 93% (active) | 86.7% (active) | -11% | 91% (active) | 84.4% (active)
